Compound activity: PubChem BioAssay, several laboratories
tim23-1 inh = growth inhibitors of tim23-1 mutant yeast; S. cerevisiae tim23-1 growth, BacTiter-Glo luminescence, 24 h; inhibition, % at 20 µM; actives 1.3% (n = 330,000);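 active = growth inhibition of the mutant yeast at or above 50%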;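 also: temperature-sensitive mutant grown at 25 °C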
PfHsp90 set2 = growth inhibition of yeast expressing Plasmodium Hsp90 | S. cerevisiae expressing PfHsp90, BacTiter-Glo ATP, 48 h; yeast lacking PDR1 and PDR3 efflux regulators | inhibition, % at 9.4 µM | actives 0.32% (n = 310,000);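 active = every replicate shows inhibition above about 80%, whatever the replicate mean, limit read from the data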
TIM10 inh = growth inhibitors of TIM10 yeast strain; S. cerevisiae TIM10 strain growth, BacTiter-Glo luminescence, 24 h; inhibition, % at 10 µM; actives 1.4% (n = 330,000);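 active = inhibition of 40% or more at the single tested concentration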;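 also: wild-type TIM10 isogenic control strain grown at permissive 25 °C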
NLRP3 yeast inh = inhibitors of NALP3 inflammasome in yeast | Yeast reconstituted NLRP3/ASC/caspase-1, beta-gal luminescence, 24 h | actives 0.39% (n = 330,000) | inhibition, % at 10 µM;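 active = inhibition of 50% or more; inactive = inhibition below 50%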
tim10-1 inh = tim10-1 yeast growth inhibition; S. cerevisiae tim10-1 ts strain growth, BacTiter-Glo, 24 h; inhibition, % at 20 µM; actives 2.2% (n = 330,000);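 active = inhibition of at least 40%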;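 also: mutant grown at 25 °C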
SKKanGAS inh = inhibitors of SKKanGAS S. pyogenes growth in kanamycin (SK-promoter or general growth effect); BacTiter-Glo, 6 h; inhibition, % at 7.5 µM; actives 1.3% (n = 300,000);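 active = mean replicate score, as percent of positive control median, at least 50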;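 also: strain carries kanamycin resistance gene driven by streptokinase promoter and grows in 40 µg/ml kanamycin; loss of luminescence reflects streptokinase promoter inhibition or plain growth inhibition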
tim10-1 confirm = tim10-1 yeast growth inhibition, confirmed; inhibition, % at 20 µM; shares compounds with tim10-1 inh; actives 56% (n = 7,400); S. cerevisiae tim10-1 ts strain growth, BacTiter-Glo, 24 h; AID 463213;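 active = inhibition of yeast growth at or above a set limit in either of two repeat tests at 20 µM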;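 also: tim10-1 mutant grown at permissive 25 °C to find synthetic lethal compounds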
Hits are given with their value; n = inactive; x = not tested or not shown. Sampled rows, rich in hits. Any-hit rate of the full collection: about 4.6%.

SMILES	tim23-1 inh	PfHsp90 set2	TIM10 inh	NLRP3 yeast inh	tim10-1 inh	SKKanGAS inh	tim10-1 confirm
CCCCn1nnnc1SCC(=O)c1cc(Cl)ccc1OC	n	n	n	n	52	n	33
C=CCN1C(=O)/C(=C2\SC(N3CCOCC3)=NC2=O)c2cc(Br)ccc21	n	n	n	n	51	n	n
Cc1cc(OCC(=O)Nc2sc3c(c2C#N)CC(C)(C)NC3(C)C)c(C(C)C)cc1Cl	n	n	n	n	47	n	n
Cc1ccc2c(N)c(C(=O)N(c3ccccc3)c3ccccc3)sc2n1	n	n	n	n	44	n	n
Cn1c(-c2sccc2OCc2ccccc2)n[nH]c1=S	n	n	n	n	50.0	n	n
Cc1cc(C)c(OCC(=O)Nc2ccccc2N2CCOCC2)c(C)c1	n	x	n	n	46.5	n	32.5
COc1ccc(-c2csc3nc[nH]c(=O)c23)cc1OC	n	n	n	n	n	n	x
Cc1ccc(C(=O)N2CCN(S(=O)(=O)c3cc(Br)ccc3Br)CC2)o1	n	n	n	n	n	n	x
Cc1ccc(O)c(NC(=S)NC(=O)Cc2ccc(Cl)cc2)c1	n	n	n	n	n	n	x
O=C(c1ccccc1)c1sc(N2CCCCCC2)nc1-c1ccccc1	n	x	n	n	43.0	n	n
COc1cc(OC)cc(C(=O)Nc2ccn(C)n2)c1	n	n	n	n	n	x	x
CCN(CC1COc2ccccc2O1)C(=S)Nc1ccc(F)cc1 (centres undefined)	n	n	n	n	45.2	n	n
O=C(Nc1ccccc1N1CCN(C(=O)c2ccc(Cl)cc2)CC1)c1cccc([N+](=O)[O-])c1	n	n	n	n	41.6	n	n
COCCNc1c(-c2ccc(OC)cc2)nc2ccc(Cl)cn12	n	n	n	n	n	n	x
Cc1oc2c(C)c3oc(=O)c4c(c3cc2c1C)CCCC4	n	n	n	n	54	n	55
CCOC(=O)N1CCN(S(=O)(=O)c2ccc(C(=O)NNc3nc4cc(C)cc(C)c4s3)cc2)CC1	n	n	n	n	42	n	n
COc1cc(C(=O)NC(=S)Nc2ccccc2N2CCCC2)cc(OC)c1OC	n	n	n	n	50.6	n	n
Cc1cccc2sc(NC(=O)C3c4ccccc4Oc4ccccc43)nc12	n	x	n	n	41.1	n	32.5
CC(=NC1CCCCC1)C1=C(O)c2ccccc2C1=O	n	n	n	n	41.4	n	n
CC1CCCCN1CCCNC(=O)c1cc(Br)c(Br)[nH]1 (centres undefined)	n	x	n	n	n	n	x
Cc1ccnc2c1ccc1cccnc12	n	n	n	n	42	x	n
CCOc1ccc(N2C(=O)/C(=C\c3ccccc3OC)S(=O)(=O)C2c2cccc([N+](=O)[O-])c2)cc1 (centres undefined)	n	109.7	n	n	45.0	n	41.4
Oc1[nH]c2ccccc2c1N=Nc1cccc(Cl)c1	n	n	n	n	n	n	x
Cc1ccccc1OCC(=O)N(Cc1nc(-c2ccccc2)no1)C(C)C	n	n	n	n	n	n	x
Oc1c(Cl)cc(Cl)cc1/C=N/Nc1ncc(Br)cn1	n	n	n	n	n	n	x
SMILES	tim23-1 inh	PfHsp90 set2	TIM10 inh	NLRP3 yeast inh	tim10-1 inh	SKKanGAS inh	tim10-1 confirm
Cc1ccc(C(=O)N2CCC(n3nccc3NC(=O)C3CCOC3)CC2)cc1 (centres undefined)	n	n	n	n	n	n	x
Cc1ccc(C(=O)/C=C/c2cc(C#N)n(C)c2C)cc1	n	n	n	n	n	n	x
Cc1ccc2nc(SCC(=O)Nc3cc(C(C)(C)C)nn3-c3ccccc3)[nH]c2c1	n	n	n	n	44	n	n
Cc1ccc(-c2nc(-c3ccc(Cl)cc3)sc2CC(=O)O)c(C)c1	n	n	n	n	n	n	x
COc1cc(-c2nc3cc(C)ccn3c2NC2CCCCC2)ccc1-c1ccc(C(C)=O)cc1	n	n	n	n	40.4	n	n
O=C(Nc1ccccc1)C1=C[C@H](c2ccccc2)C[C@H](OCCCCO)O1	n	n	n	n	n	n	x
